This is an account of results in PubChem BioAssay (EPA / NIEHS).

SMILES strings stand for the structures. Inconclusive results are not listed. Calls of active or inactive are those of the source. How the source made its calls: active means hit-call score of the fitted dose curve at least 0.9, where 1 is the maximum; inconclusive means response in the unintended direction; inactive means score below 0.9.

Sequence of Estrogen receptor (Homo sapiens) (P03372 whole entry, looked up, the tested form may be a part): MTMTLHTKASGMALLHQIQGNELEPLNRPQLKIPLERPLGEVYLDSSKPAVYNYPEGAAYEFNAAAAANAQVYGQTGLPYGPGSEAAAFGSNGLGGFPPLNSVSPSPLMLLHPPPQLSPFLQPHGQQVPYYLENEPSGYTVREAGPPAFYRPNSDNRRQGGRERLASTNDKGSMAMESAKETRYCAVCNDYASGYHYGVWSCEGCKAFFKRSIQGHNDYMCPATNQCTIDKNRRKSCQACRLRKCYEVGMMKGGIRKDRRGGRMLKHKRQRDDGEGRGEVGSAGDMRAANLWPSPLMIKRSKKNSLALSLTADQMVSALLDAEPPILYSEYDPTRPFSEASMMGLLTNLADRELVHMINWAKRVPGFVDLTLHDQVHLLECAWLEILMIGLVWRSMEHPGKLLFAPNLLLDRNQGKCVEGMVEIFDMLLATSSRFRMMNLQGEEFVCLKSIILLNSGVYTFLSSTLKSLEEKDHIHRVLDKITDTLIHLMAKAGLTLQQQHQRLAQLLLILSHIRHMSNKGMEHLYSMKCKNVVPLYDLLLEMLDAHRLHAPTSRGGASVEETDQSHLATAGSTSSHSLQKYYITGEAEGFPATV

This assay has as its target Estrogen receptor (Homo sapiens) (UniProt P03372). Put plainly: OT_ER_ERaERa_0480: Odyssey Thera (OT) 8-hour HEK293T Protein-Complementation Assay for Estrogen Receptor-alpha/-alpha Homodimer (AID 2283351).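 Further: rise in fluorescence from reassembled reporter fragments on ERα LBD homodimer in nucleus or whole cell.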 As to the method:
OT_ER_ERaERa_0480 is a cell-based assay that uses HEK293T, a human kidney cell line, with measurements taken at 8 hours after chemical dosing in a 384-well plate.OT_ER_ERaERa_0480 is one of one assay component(s) measured or calculated from the OT_ER_ERaERa_0480 assay. It is designed to make measurements of protein fragment complementation, a form of binding reporter, as detected with fluorescence intensity signals by Protein-fragment Complementation technology.Data from the assay component OT_ER_ERaERa_0480 was analyzed into 1 assay endpoint. This assay endpoint, OT_ER_ERaERa_0480, was analyzed in the positive analysis fitting direction relative to DMSO as the negative control and baseline of activity. Using a type of binding reporter, measures of receptor for gain-of-signal activity can be used to understand the binding at the pathway-level as they relate to the gene ESR1. Furthermore, this assay endpoint can be referred to as a primary readout, because the performed assay has only produced 1 assay endpoint. To generalize the intended target to other relatable targets, this assay endpoint is annotated to the nuclear receptor intended target family, where the subfamily is steroidal.
Protein-fragment complementation assay, or PCA, is a method for the identification and quantification of protein-protein interactions. In the PCA, the proteins of interest ("bait" and "prey") are each covalently linked to fragments of a third protein (e.g. DHFR, which acts as a "reporter"). Interaction between the bait and the prey proteins brings the fragments of the reporter protein in close proximity to allow them to form a functional reporter protein whose activity can be measured. The OT ER alpha / ER alpha assay is a homodimer PCA of the ligand binding domain (amino acids 310-547) of human ER alpha stably expressed in HEK293T cells. […] Fluorescent signal in the basal state of the assay is very low and is primarily punctuate and cytoplasmic. Modulation of this assay is quantified as an increase in mean fluorescence intensity in the nucleus (for agonists) or in the nucleus and cytoplasm (antagonists) relative to vehicle controls, and can be quantified on a high content imaging device or a laser scanning cytometer. The latter instrument is favored for this assay because of the rapid mode of data acquisition, the ability to acquire data from the entire cell population in a well (as opposed to a fraction of the well on the high content devices) and the larger dynamic range typically achieved with this instrument. To assess sensitivity of the ER alpha/ER alpha LBD assay to ligand, cells were treated with the ER agonist 17 beta-estradiol (E2) in 10-point concentration- response format for 8 hours and monitored response on a laser scanning plate cytometer (Acumen eX3; TTP Lab Tech).
Consider `NCCO`, for which the outcome was inactive.
As to `Cc1ccc2ncccc2c1`, the outcome was inactive.
For the compound `CCCCCCCCCCCC(=O)OC`, the call was inactive.
The same measure, in the same setting: with `CC1(C)NC(=O)NC1=O` the entry was “inactive”; with `Cc1ccc(N(C)C)cc1`, “inactive”.
`O=c1c(O)c(-c2ccc(O)c(O)c2)oc2cc(O)cc(O)c12`: the call was inactive.
Same read-out and setting: the value for `Cc1cccc(Nc2cc(Cl)nc(SCC(=O)O)n2)c1C` was “inactive”; that for `CC1(C)CC(N=C=O)CC(C)(CN=C=O)C1` (stereo not given) was “inactive”.
The same measure, in the same setting: with `Cc1cccc([N+](=O)[O-])c1C` the entry was “inactive”.
On to `COC(=O)c1ccc(O)cc1`, for which the compound was called inactive.
Turning to `CCCCN(CCCC)CCCC`, the result was inactive.
Same read-out and setting: the value for `COc1ccc(S(=O)(=O)N2C(=O)[C@@](c3ccccc3OC)(N3C[C@H](O)C[C@H]3C(=O)N(C)C)c3cc(Cl)ccc32)c(OC)c1` was “inactive”.
Take `CC(=O)OCCOCCOCCOC(C)=O`: the result was inactive.
In the case of `Cc1ccc(C)c(C)c1`, the outcome was inactive.
On to `CC(C)(C)c1cc(O)c(C(C)(C)C)cc1O`, for which the call was inactive.
As for `Nc1ccccc1N`, the compound was called inactive.
With `NC(=O)Cn1c(=O)cc(CCN2CCN(c3nccc4sccc34)CC2)c2ccc(F)cc21`, the outcome was inactive.
Still for that read-out and setting: with `CCCCCCC(=O)OCC` the entry was “inactive”; with `O=[N+]([O-])C(CO)(CO)CO`, “inactive”.
As for `COCCOC[C@H](CC1(C(=O)NC2CCC(C(=O)O)CC2)CCCC1)C(=O)Oc1ccc2c(c1)CCC2` (stereo not given in full), the compound was classed as inactive.
Take `Cc1cc(=O)[nH]c(=S)[nH]1`: the compound was called inactive.
Take `C1CCC(SSC2CCCCC2)CC1`: the result was inactive.
Turning to `CCc1c(C(=O)NN2CCCCC2)nn(-c2ccc(Cl)cc2Cl)c1-c1ccc(Br)cc1`, the compound was called inactive.
On the same count and under the same terms, with `CCCCOC(=O)CCCCCCCCC(=O)OCCCC` the entry was “inactive”; with `Cc1ccc(C)c(O)c1C`, “inactive”; with `CCOC(=O)CCC(=O)OCC`, “inactive”.
As for `COc1cc(-c2nc(NC(=O)c3cc4cc(C)cc(C)c4n3CC(=O)O)sc2CCC2CCCCC2)c(OC)cc1Cl`, the call was inactive.
For `CC(CO)OC(C)CO` (stereo not given) (tested in a mixture with another compound), the call was inactive.
Regarding `CCCCCCCC=O`, the outcome was inactive.
Regarding `CCCCCCCCCCCCCO`, the call was inactive.
With `CCCc1cc(=O)[nH]c(=S)[nH]1`, the result was inactive.
As to `NS(=O)(=O)c1cc2c(cc1Cl)NCNS2(=O)=O`, the outcome was inactive.
As to `COc1ccc(C)cc1N`, the compound was classed as inactive.
`O=C(OCCCCCOC(=O)c1ccccc1)c1ccccc1`: the call was inactive.
Turning to `CCCCc1ccc2c(n1)[C@@H](c1ccc(OC)cc1C[C@H](C)C(=O)O)[C@H](C(=O)O)[C@H]2c1ccc2c(c1)OCO2`, the outcome was inactive.
For `CC=Cc1ccc(O)c(OC)c1`, the AC50 (commonly the midpoint of the concentration-response curve, whichever way the signal moves) was 57.6 µM (active).
As for `O=C(N[C@@H](Cc1ccccc1)[C@@H](O)C(=O)N1C[C@@H](O)[C@@H](O)C1)c1cc2cc(Cl)ccc2[nH]1`, the call was inactive.
As to `CCOc1ccc2c(c1)C(C)=CC(C)(C)N2`, the result was inactive.
On the same count and under the same terms, with `C[Si]1(C)O[Si](C)(C)O[Si](C)(C)O[Si](C)(C)O1` the entry was “inactive”; with `Oc1ccc2ccccc2c1N=Nc1ccccc1`, “inactive”.
